This excerpt belongs to a sample that is enriched for hits.
SF1 inhibitor = inhibitors of human nuclear receptor SF-1; inhibition, % at 10 µM; CHO-K1 Gal4-SF-1 LBD luciferase reporter; actives 0.55% (n = 65,000); AID 525;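 active means inhibition above the mean inhibition of all tested compounds plus 3 SD, cut at about 48% in these data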;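 further: 0% = SF-1 transfected cells with DMSO and 100% = mock-transfected cells lacking SF-1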
Target sequence (Q13285 whole entry, looked up, the tested form may be a part): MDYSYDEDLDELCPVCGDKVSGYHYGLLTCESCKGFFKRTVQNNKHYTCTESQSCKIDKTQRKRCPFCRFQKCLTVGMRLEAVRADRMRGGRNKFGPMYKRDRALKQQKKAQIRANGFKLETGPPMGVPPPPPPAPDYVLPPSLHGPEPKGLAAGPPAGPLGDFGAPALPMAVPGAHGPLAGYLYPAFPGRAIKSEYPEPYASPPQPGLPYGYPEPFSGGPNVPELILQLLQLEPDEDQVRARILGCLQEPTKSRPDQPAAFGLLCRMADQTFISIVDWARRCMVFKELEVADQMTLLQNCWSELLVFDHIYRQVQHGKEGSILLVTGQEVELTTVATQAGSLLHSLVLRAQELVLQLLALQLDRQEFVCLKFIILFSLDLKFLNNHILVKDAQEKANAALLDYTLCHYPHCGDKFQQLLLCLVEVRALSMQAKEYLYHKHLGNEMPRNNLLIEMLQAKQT
* marks the source's active call; other numbers are inactive results.

SMILES | SF1 inhibitor
O=C(CCN1C(=O)c2ccccc2C1=O)Nc1ccc(-c2nc3ccccc3o2)cc1 | -52.7
CCOC(=O)c1cnn2c(C)cc(-c3ccccc3)nc12 | -65.1
CC(C)(O)C1=NOC(c2ccccc2)C1 (stereo not drawn) | 2.3
COc1cc(C2C(C#N)=C(C)NC3=C2C(=O)c2ccccc23)cc(OC)c1OC (stereo not drawn) | 82.5*
O=S1(=O)C=C(Sc2nc3cc(Cl)ccc3o2)c2ccccc21 | 70.8*
Cc1ccc(-n2ncc3c(=O)[nH]c(SCC(=O)N4CCCCC4)nc32)cc1 | -0.2
CC(=O)OCCN(Cc1ccccc1)Cc1ccc2c(c1)OCO2 | -2.7
CCOC(=O)C1=C(CSc2nc(-c3ccncc3)ccc2C#N)OC(N)=C(C#N)C1c1cccnc1 (stereo not drawn) | 11.7
CCCOc1ccc(-c2nnc(-c3ccco3)o2)cc1 | 64.2*
O=c1c2ccccc2nnn1CSc1nnc2ccccn12 | -77.6
O=C(CCSc1ccccc1)N1CCOCC1 | -52.5
COc1cccc2c1C(=O)c1c(O)c3c(c(O)c1C2=O)C[C@@](O)(C(=O)CO)C[C@@H]3O[C@H]1C[C@H](N)[C@H](O)[C@H](C)O1 | 79.8*
N#Cc1c(/N=C/N2CCOCC2)sc2c1CCCCC2 | -83.2
CC(C)(CC(=O)O)Cc1nc(-c2ccc(Cl)cc2)no1 | -62.8
CCOC(=O)Oc1ccc2c(c1)C(C)=CC(C)(C)N2C(=O)OCC | -8.6
COc1cccc(Cn2c(-c3nonc3N)nc3ccccc32)c1 | -62.3
CCCc1nc2ccccc2c(C(=O)OC2CCOC2=O)c1CC (stereo not drawn) | -4.7
CC(=O)c1cnc2cc(-c3ccccc3)nn2c1C | -49.8
O=C(NCCOc1ccccc1)c1ccc2c(c1)OCO2 | 59.2*
O=C(/C=C/Nc1ccc(F)c(Cl)c1)c1ccco1 | -55.3
Cc1nc2nc(-c3ccccc3)nn2c(C)c1Cl | -102.6
CCOC(=O)c1cnc(-n2nc(C)cc2C)nc1NC(C)c1ccccc1 (stereo not drawn) | 49.4*
O=c1sc(Nc2ccccc2)nc2ccsc12 | -56.0
O=C(Nc1ccc(S(=O)(=O)N2CCOCC2)cc1)c1cccs1 | -1.4
O=C(c1cccc(F)c1)N1CCN(CC2CC3C=CC2C3)CC1 (stereo not drawn) | 15.0
SMILES | SF1 inhibitor
CCC1(CC)C(=O)NC(=O)NC1=NCCc1ccc(O)cc1 | 3.7
COC(=O)CSc1nc(C)cc(Oc2ccccc2)n1 | -6.9
O=C(CN1C(=O)COc2ccccc21)N1CCN(c2ccccc2F)CC1 | -4.4
CCOC(=O)c1cnc(-n2nc(C)cc2C)nc1NC1CCCCC1 | 86.9*
c1ccc2nc3c(nc2c1)[nH]c1ccccc13 | -81.2
Nc1ccc2oc(CCc3ccccc3)nc2c1 | -79.4
CC(C)(C)c1ccc(OCCn2ccccc2=O)cc1 | -67.1
Cc1nnc2n1N=CC=C(c1ccccc1)S2 | 19.8
Cc1noc(C)c1COC(=O)CCCc1nc2ccccc2s1 | -1.2
O=C1CC(NCCN2CCOCC2)C(=O)N1Cc1ccc(N2CCCC2=O)cc1 (stereo not drawn) | -3.6
Cc1oc(C(C)(C)C)cc1C(=O)Nc1ccc2c(c1)OCCO2 | -57.0
CCOC(=O)c1cc(-c2ccco2)nc2c1c(C)nn2-c1ccccc1 | 9.6
COC(=O)c1c(F)c(F)c(N2CCOCC2)c(F)c1F | 5.6
CCOC(=O)CSc1nnc(-c2cccc(Cl)c2)n1CC | 2.2
O=C(Cn1cnc2sc(-c3ccccc3)cc2c1=O)NCc1ccco1 | -37.9
CCC1(c2cccc(Cl)c2)NC(=O)N(Cc2cc(C(=O)OC)c(C)o2)C1=O (stereo not drawn) | -10.6
c1ccc(/N=C2\N=C(Nc3ccccn3)c3ccccc32)nc1 | 86.5*
NC(=O)c1oc2ccccc2c1NC(=O)c1nc2ccccc2s1 | -63.6
Cc1onc(-c2ccccc2Cl)c1C(=O)Nc1nnc(-c2ccc(F)cc2)s1 | -14.3
CCOc1ccc(OCCCCN(C)C)cc1 | 7.7
CCN(C(=O)c1cc(Cl)ccc1OC)C1CCCCC1 | 16.8
Cc1cc(=O)oc(C)c1C(=O)NCC1CCCO1 (stereo not drawn) | 13.7
CCOC(=O)c1sc(Nc2nc3c(OC)cccc3s2)nc1C | -64.1
COc1ccc(N=c2scc(-c3ccc(S(=O)(=O)N4CCOCC4)cc3)n2CCCO)cc1 | 64.5*
CC(=O)N1CN(C2CCS(=O)(=O)C2)Cc2c1sc1c2CCCC1 (stereo not drawn) | 1.0
SMILES | SF1 inhibitor
Nc1nonc1C(=O)NCCNCc1cc(Br)ccc1OCc1ccc(F)cc1 | 56.8*
CC(C)c1nnc(NC(=O)C2CCN(c3nc4ccccc4s3)CC2)s1 | -17.5
CCn1c(NCc2ccc(N(C)C)cc2)nc2ccccc21 | -14.6
O=C(COc1ccccc1)NCCSCc1ccco1 | -0.6
COc1cccc(C(=O)Nc2cccc(-c3nnc(-c4ccccc4)o3)c2)c1 | -92.1
CC(NC(=O)c1cccc(N2CCCC2=O)c1)c1ccc2c(c1)OCCO2 (stereo not drawn) | 0.4
CCCc1nnc(NC(=O)CN2C(=O)C3C4C=CC(C4)C3C2=O)s1 (stereo not drawn) | -17.8
COc1ccc(CNC(=O)CCc2nc(-c3ccccc3F)no2)c(OC)c1 | 3.2
Cc1ccc(Nc2nc(CSc3nnnn3-c3ccccc3)cs2)cc1 | 5.9
CC(=O)c1ccc(OC(=O)c2cccs2)cc1 | 3.6
CCOC(=O)Cc1c(C)c2c(O)cc(O)cc2oc1=O | 8.5
COc1ccc(OC)c(NS(=O)(=O)c2ccc(N3CCCC3=O)cc2)c1 | 52.8*
CN(C)c1ccccc1C(=O)c1ccccc1N(C)C | -78.1
O=C(Nc1ccc(-c2nc3ncccc3o2)cc1)c1ccco1 | -63.3
CC(C)(C)OC(=O)N1CCC[C@H]1c1nnc(SCc2ccc(Cl)cc2Cl)o1 | 5.7
c1ccc(N2CCN(c3ncnc4sc5c(c34)CCC5)CC2)cc1 | 3.7
COc1ccc2c(c1)CCc1c(C(=O)N3CCCCCC3)noc1-2 | -56.8
CCOC(=O)N1CCC(c2cc(=O)n3[nH]c(-c4ccccc4)cc3n2)CC1 | -0.2
N#Cc1sc2nc(-c3ccccc3)cc(-c3ccco3)c2c1N | 14.6
COc1ccc(C(O)c2nc3ccccc3n2C)cc1OC (stereo not drawn) | 20.7
O=C(O)CSCc1ccc(Cl)cc1 | 10.6
Cc1ccc(-c2nc(N)n(C(=O)Cc3ccccc3)n2)cc1 | 5.1
O=C1[C@H]2[C@@H](C(=O)N1c1cc(Cl)cc(Cl)c1)[C@]1(C(=O)Nc3ccccc31)N1CCC[C@@H]21 | 8.1
COc1ccc(-n2c(C)cc(C(=O)Cn3c(NCCO)nc4ccccc43)c2C)cc1 | -9.5
COc1ccc(-c2noc(CSc3ccccc3)n2)cc1OC | -68.2
SMILES | SF1 inhibitor
O=C(Nc1ccc2ccccc2c1)c1cccnc1 | -65.8
Cc1nnc(NC(=O)C2COc3ccccc3O2)s1 (stereo not drawn) | -51.5
COC(=O)/C(=C1/Oc2cc(C)oc(=O)c2S1)C(F)(F)F | 96.4*
CCSC1=C(C#N)C(c2ccccc2OC)CC(=O)N1 (stereo not drawn) | -5.9
O=c1c2ccccc2cnn1-c1nc2ccccc2s1 | 90.0*
CCn1c(CNC(=O)c2ccc3c(c2)OCO3)nnc1SCC(=O)Nc1cc(C)ccc1OC | 3.9
COc1ccc(OCc2ccc(C(=O)O)cc2)cc1 | -63.7
c1ccc(-n2nnnc2Oc2cccc3cccnc23)cc1 | 10.3
Cc1ccc(C(C)C)c(OCCNc2nc3c(c(=O)n(C)c(=O)n3C)n2C)c1 | 48.9*
CCOC(=O)C(C)Sc1nnc2n1C(C)(C)Cc1ccccc1-2 (stereo not drawn) | 7.9
CC1(C)CC(=O)C2=C(C1)Oc1nc3ccccc3cc1C2C(C#N)C#N (stereo not drawn) | 81.4*

Screening data as filed in PubChem BioAssay.
